# Source: PubChem (National Center for Advancing Translational Sciences (NCATS))
# JMJD2A Tudor inh: blocks the human JMJD2A Tudor domain | O75164 | AlphaScreen JMJD2A-Tudor / H3K4me3 peptide binding | Potency, µM (top dose mostly 114 µM), hits mostly inhibitors | actives 4.4% (n = 390,000); further: nearly all actives have a fitted effect of over 50% in size
# PI5P4Ka inh: inhibitors of human PI5P4K alpha; actives 1.2% (n = 330,000); max response, %; PI5P4Kalpha enzyme, ADP-Glo luminescence, 60 min; hits give low values; P48426; active means max response of -50% or lower; inconclusive means between -30% and -50%; inactive means -30% or higher; further: value at the top dose of about 77 µM
#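 ADP-Glo luminescence end-point read after a 60 min room-temperature kinase reaction of PI5P4Kalpha plus substrate, initiated with ATP at 5 microM final. Buffer: 0.038 M HEPES pH 7.4, EGTA, 0.1% CHAPS, 5% DMSO.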
# BAZ2B block: inhibitors of human BAZ2B bromodomain; Q9UIF8; AlphaScreen BAZ2B-H3K14Ac peptide displacement; Potency, µM (titrated, usually from 114 µM), usual class: inhibitors; actives 4.4% (n = 360,000); AID 504333; further: nearly all actives have a fitted effect of over 60% in size
#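 BAZ2B 50 nM plus b-H3(5-23)K14Ac 50 nM, PBS pH 7.4/0.01% Tween-20, 30 min RT; compound added (max 110 uM), 30 min RT; streptavidin donor/Ni-chelate acceptor beads 10 ug/mL final, 20 min dark; AlphaScreen read.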
# L3MBTL1 block: inhibitors of human L3MBTL1; Potency, µM (top dose mostly 57.1 µM), actives largely listed as inhibitors; AlphaScreen L3MBTL1–H3K9me1 peptide binding; actives 0.66% (n = 230,000); further: nearly all actives have a fitted effect of over 60% in size
#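 L3MBTL1 (50 nM) pre-complexed 30 min with biotinylated H3(1-15)K9me1 peptide (75 nM), then compounds added for 30 min at room temperature; AlphaScreen streptavidin donor/nickel chelate acceptor beads (10 ug/mL final) read after 30 min dark incubation.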
# HP1b chromo inh: HP1-beta chromodomain-methylated histone interaction inhibition; P83916; AlphaScreen HP1-beta / biotin-H3K9me3 peptide binding; Potency, µM (top dose mostly 114 µM), hits mostly inhibitors; actives 0.56% (n = 390,000); further: nearly all actives have a fitted effect of over 70% in size
# Target sequence (P83916 whole entry, looked up): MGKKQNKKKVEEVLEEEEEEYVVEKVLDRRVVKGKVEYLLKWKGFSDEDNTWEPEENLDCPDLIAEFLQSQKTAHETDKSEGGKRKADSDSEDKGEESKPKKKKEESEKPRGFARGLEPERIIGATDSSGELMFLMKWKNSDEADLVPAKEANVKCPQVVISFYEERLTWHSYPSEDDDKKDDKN
#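 AlphaScreen: HP1-beta (50 nM) preformed 30 min with biotin-H3(1-18)K9me3 peptide (50 nM) in PBS pH 7.4, 0.01% Tween-20. Compound added for 30 min at RT, then streptavidin donor/nickel chelate acceptor beads (10 ug/mL) for 30 min.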
# G9a inh: blocks human histone lysine methyltransferase G9a | Q96KQ7 | AID 504332 | actives 8.8% (n = 350,000) | G9a H3K9 monomethylation, AlphaScreen, 2 h | Potency, µM (top dose mostly 102 µM), hits mostly inhibitors; further: nearly all actives have a fitted effect of over 75% in size
# Target sequence (Q96KQ7 913-1193 limits assumed): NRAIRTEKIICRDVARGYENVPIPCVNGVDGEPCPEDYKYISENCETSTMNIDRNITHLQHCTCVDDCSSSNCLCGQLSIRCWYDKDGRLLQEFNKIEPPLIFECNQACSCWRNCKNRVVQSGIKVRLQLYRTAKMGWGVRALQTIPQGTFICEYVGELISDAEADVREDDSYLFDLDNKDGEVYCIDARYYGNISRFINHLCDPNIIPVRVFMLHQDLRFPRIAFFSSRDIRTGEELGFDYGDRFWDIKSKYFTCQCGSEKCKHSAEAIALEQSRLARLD
#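 G9a (20 nM) was preincubated 15 min with compound, then reacted 2 h at room temperature with 500 nM biotin-H3K9 peptide and 20 µM SAM. Monomethyl-H3K9 detected by AlphaScreen using anti-H3K9me1 antibody.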
# A number is an active result; . = inactive; ? = inconclusive; / = not tested or not shown; ! = not active in a repeat; [ ] = another dose, or the depositor's remark. Rows were chosen to be rich in hits. Some 11% of all compounds tested hit in one or more screens of this group. Unless noted, the call rests on the fitted dose curve; in most records, active means well fitted inhibition curve with a large enough effect; inconclusive means small, poorly fitted or top-dose-only effect; inactive means no such curve, though single readings can be large or run the other way.
SMILES,JMJD2A Tudor inh,PI5P4Ka inh,BAZ2B block,L3MBTL1 block,HP1b chromo inh,G9a inh
O=C(/C=C\c1ccco1)NC(=S)Nc1ccccc1O,.[11.4 µM],-53,50µM,.,.,45µM
CCCCOc1ccc(C(C)NC(=O)c2cccc(Nc3nc4ccccc4n4nnnc34)c2)cc1 (stereo not drawn),.,/,.,/,.,.
Cc1cccc(-c2nc(C#N)c(N3CCC(C)CC3)o2)c1,.,.,.,/,.,.
O=C(Nc1ccccc1N1CCCC1)c1ccc(Br)o1,?,/,?,.[11.4 µM],.,4.5µM
O=C(CSc1nnc2ccc(-c3ccncc3)nn12)Nc1ccc(F)cc1,.,.,.,.,.,6.3µM
CCCCn1c(=O)nc2n(-c3ccc(F)cc3)c3ccccc3cc-2c1=O,.,/,.,/,.,?
C/C(C/C(C)=C1/SC(=S)NC1=O)=C1\SC(=S)NC1=O,?,-105,.,/,?,28µM
O=C(Nn1cnnc1)c1cc([N+](=O)[O-])cc([N+](=O)[O-])c1,.,.,.,.,.,.
COc1cccc(NC(=O)c2c(C(=O)Nc3ccccc3)sc3nc(C)cc(=O)n23)c1,.,/,.,/,.,.
CCn1c(N)c(C(=O)NCC2CCCO2)sc1=S (stereo not drawn),?,?,79.4µM,.,11.2µM,.[12.7 µM]
O=C(O)CCN1C(=O)/C(=C/c2cn(-c3ccccc3)nc2-c2cccs2)SC1=S,22µM,.,.,.,?,.
COc1cccc(NC(=O)c2ccc3nc(Cc4ccccc4)oc3c2)c1,.,/,.,/,.,.
Cc1ccc(-c2onc(C)c2C)cc1S(=O)(=O)Nc1cccc(Cl)c1C,.,/,.,/,.,.
CCNC(=O)c1sc(=S)n(CC)c1N,.,.,?,.,.,12.6µM
CCOC(=O)c1cc2c(ccn2C)n1Cc1ccc(Cl)cc1,56.2µM,.,50.1µM,.,.,50.1µM
COc1ccccc1C(=O)NC(=O)COC(=O)c1cnccn1,/,.,/,/,/,/
C=CCc1ccc(OCCOCCOc2ccc(C)cc2[N+](=O)[O-])c(OC)c1,.,.,.,.,.,.
CC(=O)Nc1ccc(NC(=O)C2CCN(c3c(NC(C)=O)c(C)nn3-c3ccccc3)CC2)cc1,.,/,.,/,.,.
O=[N+]([O-])c1ccc2nc(-c3ccc(Cl)cc3)[nH]c2c1,.,?,.,.,.,40µM
Cc1cc(C(F)F)n2nc(C(=O)Nc3ccc(F)c(Cl)c3)nc2n1,.,/,.,/,.,.
CCOC(=O)c1c(NC(=O)CSc2nnc(-c3ccncc3)n2Cc2ccco2)sc(C(C)=O)c1C,.,.,/,/,.,/
O=C(NCc1ccccc1)c1ccc2c(c1)CCN2S(=O)(=O)c1ccccc1,.,/,.,/,.,.
Cc1cccc(-n2c(C)nc3cc(C(=O)NCc4ccc5c(c4)OCO5)ccc32)c1,.,.,?,.,.,45µM
CCn1c(-c2cc3c(C(F)(F)F)nn(C)c3s2)n[nH]c1=S,8.91µM,/,.,.,.,5.62µM
CCOC(=O)C1=NNC(C(=O)c2ccc(C)cc2)C1c1ccc(C)cc1 (stereo not drawn),.,.,.,.,.,79.4µM
SMILES,JMJD2A Tudor inh,PI5P4Ka inh,BAZ2B block,L3MBTL1 block,HP1b chromo inh,G9a inh
COC(=O)CCC(=O)OC1(C)C(=O)C2=CN(CC(C)C)C(c3ccc(OC)cc3)=CC2=C(Br)C1=O (stereo not drawn),/,/,40µM,/,/,.[12.7 µM]
S=C=Nc1ccc(N=C=S)cc1,/,/,/,/,/,.[12.7 µM]
O=C(c1cc(C(F)(F)F)cc(C(F)(F)F)c1)N1CCC[C@@]2(CCN(Cc3ccccc3)C2)C1,/,/,/,/,/,.[12.7 µM]
O=C(O)CCC/C=C\C[C@@H]1[C@@H](/C=C/[C@H](O)C2Cc3ccccc3C2)[C@@H](F)C[C@@H]1O,/,/,/,/,/,.
Cc1ccc(N/C=C(\C2OC(=O)c3ccccc32)[N+](=O)[O-])c(C)c1 (stereo not drawn),.[11.4 µM],.,.,/,?,?
Cc1ccc(Cn2c(CNS(=O)(=O)c3ccc(C(C)(C)C)cc3)nc3cccnc32)cc1,.,/,.,/,.,.
COc1ccc(C(c2nnnn2Cc2cccs2)N2CCN(c3ccc(F)cc3)CC2)cc1OC (stereo not drawn),44.7µM,.,?,.,?,?
CCn1c(/C=C/c2cc[n+](C)cc2)nc2ccccc21,?,.,?,.,.,35µM
Cc1ccc(-c2nnn(CC(=O)N(CC(=O)NC3CCCCC3)c3cccc(F)c3)n2)o1,.,.,.,/,.,.
COc1cccc(C2CC(=O)N(c3ccc(F)cc3)C3=C2C(=O)OC3)c1OC (stereo not drawn),.,/,.,/,.,.
COc1ccc(CN(C)CC2CCCN(CCc3ccc(F)cc3)C2)cc1OC (stereo not drawn),.,.,.,.,.,.
COC(=O)C1=C(C)N(Cc2ccccc2)C(=NCCCCO)N[C@H]1c1ccccc1,?,.,?,.,.,79µM!
COc1ccc(N2CCN(C(=O)COc3ccc(Cl)cc3Cl)CC2)cc1,?,.,?,/,.,6.31µM
CCn1c(=O)c2cc(C(=O)NCc3cc(OC)ccc3OC)sc2c2ccccc21,.,/,.,/,.,.
c1ccc2c(c1)nc(N1CCCCCC1)c1ccccc12,17.8µM,.,.,.,.,.
Clc1ccccc1C1=CC(c2ccco2)n2ncnc2N1 (stereo not drawn),.,.,.,.,.,35µM
OC(CNCCNc1ncccc1C(F)(F)F)Cn1ccc2ccccc21 (stereo not drawn),.,.,.,.,.,/
Cc1ccc(OCc2nnc(SCc3nc4ccccc4[nH]3)n2Cc2ccco2)cc1,?,.,?,.,.,14µM
CCn1nc(NS(=O)(=O)c2ccc([N+](=O)[O-])cc2)c2cc3cccc(C)c3nc21,?,.,?,/,.,17.8µM
O=C(COC(=O)c1cnccn1)Nc1ncc(Cl)cc1Cl,?,?,50µM,?,.,28µM
COc1cc(C2CC(=O)Oc3c(C(CCN4CCN(c5ccccc5)CC4)c4ccc(N(C)C)cc4)c(OC)cc(OC)c32)cc(OC)c1OC (stereo not drawn),8.91µM,.,7.94µM,/,?,?
CN1CCN(c2ncc3nc(-c4cccs4)c(=O)n(CCc4ccccc4)c3n2)CC1,/,/,/,/,/,.[0.501 µM]
CN(CCCC1CCCC1)C(=O)CC1C(=O)NCCN1Cc1ccc(F)cc1 (stereo not drawn),.,.,?,/,.,79µM
CCOc1ccc(C(=O)Nc2ccccc2OCc2cc(=O)n3ccccc3n2)cc1,.,/,.,/,.,.
Clc1cccc(OCCCCCN2CCOCC2)c1,.,.,.,.,.,/
CCc1nc2c(OCCOc3ccc(F)cc3)cccn2c1N(C)C(=O)c1ccco1,/,.,/,/,/,/
CC1CN(C(=O)Nc2ccc(C(=O)NCc3cccc(F)c3)cc2)c2ccccc2S1 (stereo not drawn),.,/,.,/,.,.
Cc1cccc(C(C)C)c1NC(=O)c1ccc2c(c1)CCN2S(C)(=O)=O,.,/,.,/,.,.
O=[N+]([O-])c1cc(/C=N\Nc2nccs2)ccc1O,/,/,4µM,/,/,.[2.33 µM]
